“And” between values parts separate entries of the source, which are not always exact repeats. Identical values can stand only once. In all, about 5,500 compounds went through this assay and about 2,000 (36%) were called active. Inconclusive results (about 18%) are left out. No stated cut-off is given here; in the data, active means normalized growth mostly below about 0.91 (no sharp cut-off); inconclusive means no clear call, values can overlap the other calls; inactive means mostly above about 0.92. The list shows a part of the results.
Test: chemical genetic growth profiling, strain panel (AID 1159580);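 further: tested at 20 µM; growth read once vehicle control cultures reached saturation at 30 °C; 1 = growth at the plate median or of vehicle wells; lower values mean less growth of the strain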
Conditions: S. cerevisiae deletion strains, growth OD

Measured: normalized growth

CN(C)c1nc(N(C)C)nc(N(C)C)n1
inactive: locus YAL021C, strain ccr4, active compounds read low 0.992 | locus YAL026C, strain drs2, active compounds read low 0.979 | locus YAL030W, strain snc1, active compounds read low 1 | locus YAL040C, strain CLN3, active compounds read low 0.972 | locus YBL061C, strain skt5, active compounds read low 0.959 | locus YBR009C, strain hhf1, active compounds read low 0.97 | locus YBR021W, strain FUR4, active compounds read low 1 | locus YBR023C, strain chs3, active compounds read low 0.969 | locus YBR171W, strain sec66, active compounds read low 0.976 | locus YBR229C, strain ROT2, active compounds read low 1.01 | locus YBR231C, strain swc5, active compounds read low 0.971 | locus YBR279W, strain paf1, active compounds read low 1.01 | locus YCL011C, strain gbp2, active compounds read low 0.959 | locus YCL016C, strain dcc1, active compounds read low 0.966 | locus YCL029C, strain bik1, active compounds read low 1.03 | locus YCL061C, strain MRC1, active compounds read low 0.979 | locus YCL069W, strain vba3, active compounds read low 0.986 | locus YCR088W, strain abp1, active compounds read low 0.989 | locus YDL005C, strain med2, active compounds read low 0.984 | locus YDL035C, strain GPR1, active compounds read low 1.02 | locus YDL040C, strain nat1, active compounds read low 0.991 | locus YDL074C, strain BRE1, active compounds read low 0.991 | locus YDL101C, strain DUN1, active compounds read low 1.01 | locus YDL134C, strain PPH21, active compounds read low 1.01 | locus YDL185W, strain tfp1, active compounds read low 1.02 | locus YDL192W, strain arf1, active compounds read low 1.02 | locus YDR001C, strain nth1, active compounds read low 0.977 | locus YDR069C, strain doa4, active compounds read low 0.979 | locus YDR101C, strain arx1, active compounds read low 1.01 | locus YDR137W, strain rgp1, active compounds read low 0.924 | locus YDR150W, strain NUM1, active compounds read low 1 | locus YDR159W, strain sac3, active compounds read low 0.963 | locus YDR162C, strain NBP2, active compounds read low 1.02 | locus YDR195W, strain ref2 0.998 | locus YDR297W, strain sur2, active compounds read low 0.981 | locus YDR318W, strain mcm21, active compounds read low 1.02 | locus YDR334W, strain swr1, active compounds read low 0.942 | locus YDR335W, strain msn5, active compounds read low 0.97 | locus YDR363W, strain ESC2, active compounds read low 1.03 | locus YDR388W, active compounds read low 1.02 | locus YDR392W, strain spt3, active compounds read low 0.899 | locus YDR502C, strain sam2, active compounds read low 1.01 | locus YEL003W, strain gim4, active compounds read low 0.987 | locus YEL037C, strain rad23, active compounds read low 0.988 | locus YEL061C, strain CIN8 (second series), active compounds read low 0.976 | locus YEL061C, strain CIN8, active compounds read low 1 | locus YER002W, strain NOP16, active compounds read low 0.995 | locus YER015W, strain faa2, active compounds read low 0.969 | locus YER016W, strain bim1, active compounds read low 0.987 | locus YER110C, active compounds read low 1.02 | locus YER111C, strain swi4, active compounds read low 0.981 | locus YER155C, strain BEM2 (second series), active compounds read low 0.975 | locus YER155C, strain BEM2, active compounds read low 1 | locus YER167W, strain BCK2, active compounds read low 1.01 | locus YFR010W, strain ubp6, active compounds read low 0.956 | locus YGL078C, strain dbp3, active compounds read low 1.01 | locus YGL086W, strain mad1, active compounds read low 1 | locus YGL167C, strain pmr1, active compounds read low 0.975 | locus YGL173C, strain kem1, active compounds read low 0.959 | locus YGL227W, strain vid30, active compounds read low 0.989 | locus YGL240W, strain doc1, active compounds read low 0.966 | locus YGL248W, strain PDE1, active compounds read low 1.01 | locus YGL253W, strain hxk2, active compounds read low 0.987 | locus YGR078C, strain PAC10, active compounds read low 1 and 0.999 | locus YGR135W, strain pre9, active compounds read low 1.03 | locus YGR252W, strain gcn5, active compounds read low 1.05 | locus YHR013C, strain ard1, active compounds read low 0.964 | locus YHR027C, strain rpn1, active compounds read low 0.959 | locus YHR030C, strain SLT2, active compounds read low 1.01 and 0.974 | locus YHR079C, strain IRE1 (second series), active compounds read low 1.02 | locus YHR079C, strain IRE1, active compounds read low 0.981 | locus YHR094C, strain hxt1, active compounds read low 1.02 | locus YHR129C, strain ARP1, active compounds read low 1.01 | locus YHR142W, strain chs7, active compounds read low 0.929 | locus YHR200W, strain rpn10, active compounds read low 1.02 | locus YIL066C, strain RNR3, active compounds read low 1.01 | locus YIL073C, strain SPO22, active compounds read low 1.09 | locus YIL125W, strain kgd1, active compounds read low 1.02 | locus YIR030C, strain dcg1, active compounds read low 1.03 | locus YJL092W, strain hpr5, active compounds read low 0.988 | locus YJL095W, strain BCK1 (second series), active compounds read low 0.975 | locus YJL095W, strain BCK1, active compounds read low 1 and 0.97 | locus YJL115W, strain asf1, active compounds read low 0.959 | locus YJL129C, strain trk1, active compounds read low 0.999 | locus YJL134W, strain LCB3, active compounds read low 1.01 | locus YJL154C, strain vps35, active compounds read low 0.986 | locus YJL164C, strain tpk1, active compounds read low 0.989 | locus YJL166W, strain qcr8, active compounds read low 0.958 | locus YJL168C, strain set2, active compounds read low 1.01 | locus YJL187C, strain SWE1 (second series), active compounds read low 1 | locus YJL187C, strain SWE1, active compounds read low 0.978 | locus YJR043C, strain POL32, active compounds read low 1.01 | locus YJR066W, strain TOR1, active compounds read low 0.947
